Screens: PubChem, National Center for Advancing Translational Sciences (NCATS)
A selection: hits, their analogues and other compounds. The true share with any hit is near 2.4%.
WRN helicase inh – WRN helicase (human) inhibition | WRN helicase unwinding, fluorescent forked duplex, kinetic | AID 651768 | 360,000 tested, 0.46% active | Q14191 | Potency, µM (titrated, usually from 114 µM), for the others: top-dose activity change, negative = inhibition, hits mostly inhibitors; note: potency is the fitted concentration of half-maximal effect; % is set by controls: 0 for no effect and ±100 for the full control effect; nearly all actives have a fitted effect of over 55% in size
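Fluorescence dequenching readout, ex 525 nm/em 598 nm, kinetic mode: forked duplex DNA (100 nM final) with adjacent fluorophore and quencher unwound by WRN (20 nM final) with 2 mM ATP. Compound preincubation 15 min, room temperature.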
Pol iota inh – DNA polymerase iota (human) inhibition | Q9UNA4 | Pol iota fluorescent replication assay, 10 min | Potency, µM (series often up to 115 µM), for inactives: top-dose activity, negative = inhibition, hits mostly inhibitors | 390,000 tested, 1% active; note: potency is the fitted concentration of half-maximal effect
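Fluorescent replication assay read twice, at 0 min and 10 min after adding 50 nM (final) substrate. Enzyme (10 nM) and compounds were first incubated 15 min at room temperature; enzyme-free buffer wells were negative controls.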
Pol kappa inh-1 – blocks human DNA polymerase kappa activity; Q9UBT6; purified Pol kappa, fluorescent DNA synthesis assay, 10 min; Potency, µM (series often up to 107 µM), for the others: at the top dose activity, negative = inhibition, hits mostly inhibitors; 400,000 tested, 0.53% active; AID 588579; note: potency is the fitted concentration of half-maximal effect; % is set by controls: 0 for no effect and ±100 for the full control effect
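Readout: fluorescence, taken kinetically at 0 and 10 min. Conditions: 10 nM Pol kappa, 15 min RT compound preincubation, 50 nM substrate final. Controls: enzyme-free buffer wells.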
FEN1 inhibitor – blocks human flap endonuclease 1; Potency, µM (doses to about 114 µM), without a hit: at the highest dose activity change, negative = inhibition, usual class: inhibitors; 390,000 tested, 0.35% active; P39748; Recombinant FEN1 flap cleavage, fluorescence, 15 min; note: potency is the fitted concentration of half-maximal effect; % is set by controls: 0 for no effect and ±100 for the full control effect; nearly all actives have a fitted effect of over 65% in size
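FEN1 at 10 nM, compound pretreatment for 15 min (room temperature), 50 nM final substrate to initiate; endpoint reads at 0 and 15 min; DMSO-only plates used as vehicle background.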
Pol beta inh-1 – blocks human DNA polymerase beta activity. P06746. Pol beta primer extension/strand displacement, fluorescence kinetic. Potency, µM (top dose mostly 114 µM), for inactives: at the highest dose activity change, negative = inhibition, usual class: inhibitors. 340,000 tested, 1.3% active. AID 485314; note: potency is the fitted concentration of half-maximal effect; % is set by controls: 0 for no effect and ±100 for the full control effect
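Human Pol beta at 10 nM; strand-displacement substrate 50 nM final. Compound exposure 15 min at room temperature before start, reaction 10 min at room temperature.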
Pol eta inh-1 – DNA polymerase eta (human) inhibition. recombinant Pol eta, fluorescent DNA replication assay. 390,000 tested, 1.2% active. Potency, µM (series often up to 114 µM), for the others: at the top dose activity change, negative = inhibition, most hits filed as inhibitors. Q9Y253; note: potency is the fitted concentration of half-maximal effect; % is set by controls: 0 for no effect and ±100 for the full control effect
Target sequence (Q9Y253 whole entry, looked up): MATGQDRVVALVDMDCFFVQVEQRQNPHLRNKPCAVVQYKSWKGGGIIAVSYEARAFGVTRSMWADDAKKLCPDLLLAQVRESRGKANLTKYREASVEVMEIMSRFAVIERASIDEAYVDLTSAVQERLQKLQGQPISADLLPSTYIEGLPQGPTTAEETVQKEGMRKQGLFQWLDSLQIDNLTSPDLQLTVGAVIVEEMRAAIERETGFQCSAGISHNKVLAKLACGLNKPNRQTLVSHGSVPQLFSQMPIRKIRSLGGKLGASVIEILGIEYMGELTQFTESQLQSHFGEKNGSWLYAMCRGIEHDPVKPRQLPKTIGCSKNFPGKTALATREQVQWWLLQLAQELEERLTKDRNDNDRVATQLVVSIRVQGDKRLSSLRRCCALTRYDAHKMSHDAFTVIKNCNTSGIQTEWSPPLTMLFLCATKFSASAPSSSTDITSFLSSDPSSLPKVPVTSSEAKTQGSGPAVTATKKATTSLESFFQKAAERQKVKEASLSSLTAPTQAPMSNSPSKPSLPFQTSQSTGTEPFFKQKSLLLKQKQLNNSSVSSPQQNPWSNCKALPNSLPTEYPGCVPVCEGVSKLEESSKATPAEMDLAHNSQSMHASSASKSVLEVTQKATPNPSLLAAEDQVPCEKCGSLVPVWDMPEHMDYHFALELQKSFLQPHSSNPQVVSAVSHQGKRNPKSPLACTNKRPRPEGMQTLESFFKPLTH
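Fluorescent replication assay: 50 nM final substrate added after a 15 min room-temperature compound preincubation with 10 nM enzyme. Signal taken at 0 min and again at 10 min.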
Pol beta inh-2 – Validate hits inhibiting human DNA polymerase beta | shares compounds with Pol beta inh-1 | Pol beta primer extension/strand displacement, fluorescence kinetic | Potency, µM, actives largely listed as inhibitors | 250 tested, 87% active | AID 540280; calls by dose curve; note: potency is the fitted concentration of half-maximal effect
Klenow counter – inhibits Klenow fragment polymerase in counter-screen; shares compounds with Pol beta inh-1; Klenow exo- polymerase counter-screen, fluorescent DNA substrate; activity change, negative = inhibition, % at 57.1 µM; 250 tested, under 10 active; AID 540300
HIV RT inh – HIV-1 RT inhibition, pol beta selectivity check | shares compounds with Pol beta inh-1 | HIV-1 RT polymerase activity, counter-screen | activity % (negative = inhibition, positive = activation), % at 57.1 µM | 250 tested, under 10 active
POLB inh gel – DNA polymerase beta inhibition, radiolabeled validation. radiolabeled primer extension gel assay, phosphorimager. 110 tested, 91% active. inhibition, % at 10 µM. shares compounds with Pol beta inh-1. AID 540325;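 active = inhibition at 10 µM of 30% or more; inconclusive = no clear call, values can overlap the other calls; inactive = inhibition at 10 µM under 30%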
TbPGK inh – validation of Trypanosoma brucei phosphoglycerate kinase inhibitors; shares compounds with Pol kappa inh-1; TbPGK coupled GAPDH assay, Kinase-Glo luminescence; Potency, µM (top dose mostly 57.5 µM), without a hit: top-dose activity change, negative = inhibition, hits mostly inhibitors; 500 tested, 79% active; note: potency is the fitted concentration of half-maximal effect; % is set by controls: 0 for no effect and ±100 for the full control effect; nearly all actives have a fitted effect of over 65% in size
POLI cherry-pick – Confirm cherry-picked inhibitors of human polymerase iota. shares compounds with Pol kappa inh-1. Pol iota primer extension, TAMRA/BHQ fluorescence. Potency, µM, hits mostly inhibitors. 1,500 tested, 77% active; note: potency is the fitted concentration of half-maximal effect
Pol kappa inh-2 – confirmation of human DNA polymerase kappa inhibitors | shares compounds with Pol eta inh-1 | AID 720501 | Potency, µM, most hits filed as inhibitors | purified Pol-kappa, fluorescent strand-displacement substrate | 920 tested, 76% active; note: potency is the fitted concentration of half-maximal effect
Pol eta inh-2 – Pol eta (human) inhibition, cherry-pick confirmation; shares compounds with Pol eta inh-1; Pol eta primer extension, TAMRA/BHQ fluorescence, 10 min; Potency, µM, actives largely listed as inhibitors; 2,600 tested, 64% active; AID 720502; note: potency is the fitted concentration of half-maximal effect
Active calls of the source: *; ? = inconclusive; nt = no result given; [ ] = remark or other dose. Unless noted, calls come from the whole dose curve; as a rule, active = well fitted curve in the direction sought with a large enough effect; inconclusive = small, poorly fitted or top-dose-only effect, or another doubt; inactive = no such curve, though single readings can be large; an effect the other way counts as inactive or inconclusive.

SMILES	WRN helicase inh	Pol iota inh	Pol kappa inh-1	FEN1 inhibitor	Pol beta inh-1	Pol eta inh-1	Pol beta inh-2	Klenow counter	HIV RT inh	POLI cherry-pick	others
Cc1ccc(SCC(=O)c2ccc(CC(=O)O)s2)cc1	?	?	?	-3.4%	11.2µM*	50.1µM*	31.6*	-6.5	-15.2	nt	Pol eta inh-2=75.7*
CC(=O)Nc1ccc(C(=O)Nc2cccc(-c3cnc4ccccc4n3)c2)cc1	-20.5%[11.6 µM]	0.9%	-11.6%	2.1%	4.47µM*	?	14.1*	-30.8	-9.7	29.9*	Pol kappa inh-2=47.4*;Pol eta inh-2=?
Cc1ccc(C)c(NC(=O)CN(C)C(=O)c2cccc(Oc3ccccc3)c2)c1	-8.2%	1.9%	-13.4%	8.6%	nt	-2.7%	nt	nt	nt	nt
O=C(Nc1cccc(-c2nc3ccccc3[nH]2)c1)c1cccc(NC(=O)c2ccco2)c1	-30.2%	?	?	?	12.6µM*	50.1µM*	31.6*	-9.4	62.4	nt
NS(=O)(=O)c1ccc(NC(=O)c2ccc(-c3ccccc3)cc2)cc1	-27.5%	?	?	-15.3%	14.1µM*	?	15.8*	-33.0	7.8	nt
O=C(CCCn1c(SCC(=O)c2ccc(O)c(O)c2)nc2ccccc2c1=O)NCC1CCCO1 (centres undefined)	22.4µM*	14.1µM*	20µM*	-22.5%	7.94µM*	20µM*	10*	-24.6	-12.4	nt	Pol eta inh-2=60.1*
CNC(=O)C1CCC(Cn2c(=O)c3sccc3n(CC(=O)N3CCC(C)CC3)c2=O)CC1 (centres undefined)	nt	9.5%	0.0%	-6.4%	-1.4%	-2.0%	nt	nt	nt	nt	TbPGK inh=-17.0%
CSc1nc(N(C)CCO)c2sc3nc(-c4ccco4)c4c(c3c2n1)CCC4	22.4µM*	1µM*	?	44.7µM*	7.08µM*	8.91µM*	?	-30.6	9.4	nt	TbPGK inh=-18.6%
CCOC(=O)c1cnn2c(N)c(C#N)cnc12	4.6%	-7.3%	-3.7%	-12.7%	-6.8%	2.4%	nt	nt	nt	nt
CCOc1ccccc1-n1c(SCC(=O)NC(C)(C)C)nnc1-c1ccoc1C	10.0%	13.4%	-7.5%	0.4%	25.2%	-14.0%	nt	nt	nt	nt
N=c1c(C(=O)NCc2ccccc2)cc2c(=O)n3ccccc3nc2n1Cc1ccco1	-5.7%	4.1%	-2.3%	-3.9%	?	?	nt	nt	nt	nt
C=C(C)CCOC(=O)C(CC(=O)O)NCc1ccco1 (centres undefined)	-4.5%[11.6 µM]	-6.6%	?	6.1%	8.91µM*	11.2µM*	35.5*	-6.8	10.3	nt	Pol kappa inh-2=18.9*;Pol eta inh-2=26.9*
Cc1ccc(CNC(=O)c2ccc(-n3cccc3)cc2)cc1	39.8µM*	14.1µM*	22.4µM*	?	6.31µM*	12.6µM*	8.91*	-26.5	20.9	18.9*	Pol kappa inh-2=18.9*;Pol eta inh-2=30.1*
CC1CC(C)CN(C(=O)Cn2c(=O)c3cccn3c3cccnc32)C1 (centres undefined)	-11.8%	15.4%	-14.5%	-9.4%	1.4%	-0.3%	nt	nt	nt	nt
CCOc1ccc(NC(=O)CSc2nc3c(c(=O)[nH]2)CCCC3)cc1	nt	23.5%	-3.1%	10.7%	0.8%	-5.5%	nt	nt	nt	nt
Cc1ccc2nc(/C(C#N)=C\c3ccc(Oc4ccc(C(F)(F)F)cc4[N+](=O)[O-])cc3)[nH]c2c1	56.2µM*	40.2%	-16.6%	-22.4%	7.08µM*	?	14.1*	-29.9	29.5	42.3*
Cc1nc(C)c(C(=O)Nc2nc3c(C)cccc3s2)o1	?	?	39.8µM*	?	17.8µM*	25.1µM*	31.6*	-5.0	4.8	?	Pol eta inh-2=47.8*
COCCn1c(C)cc(C(=O)COC(=O)c2cc3c(s2)CCC3)c1C	?	?	39.8µM*	-27.0%	10µM*	8.91µM*	31.6*	-23.5	26.2	37.7*	POLB inh gel=84.2*;Pol eta inh-2=67.5*
CCCCCC(=O)NNC(=O)Cc1ccc([N+](=O)[O-])cc1	-11.6%	71.2%	-5.8%	4.3%	-12.0%	-13.6%	nt	nt	nt	nt
O=C(Oc1ccc2c(c1)OCO2)c1cc2c(s1)CCC2	?	5.01µM*	20µM*	?	10µM*	3.98µM*	15.8*	-31.0	30.0	18.9*	TbPGK inh=?;Pol eta inh-2=67.5*
COc1ccc(CCNC(=O)c2nnn(CC(=O)Nc3ccc(C)cc3C)c2N)cc1OC	-16.4%	35.5µM*	-42.2%	-0.2%	0.562µM*	?	25.1*	-0.9	16.2	?	POLB inh gel=52.0*
Cc1oc(-c2ccc(F)cc2)cc1-c1nn2c(-c3ccoc3C)nnc2s1	?	7.94µM*	28.2µM*	-10.9%	3.55µM*	7.94µM*	?	-6.3	2.9	?	Pol eta inh-2=75.7*
O=[N+]([O-])c1ccc(O)c(/C=N/n2cnc3ccccc32)c1	-4.6%	3.9%	-9.7%	13.8%	1.3%	-18.2%	nt	nt	nt	nt
O=C(COC(=O)c1ccc(S(=O)(=O)NCc2ccco2)cc1)Nc1ccccc1	-6.3%	35.2%	-16.5%	-2.3%	nt	-14.8%	nt	nt	nt	nt
CN(C)CCCNc1nc(-c2ccccc2)nc2ccccc12	-3.4%	18.2%	-0.5%	-12.5%	3.2%	-22.5%	nt	nt	nt	nt
Nc1nc(-c2ccco2)nn1C(=O)CCc1ccccc1	-22.0%	13.0%	-5.2%	-4.7%	3.7%	-1.2%	nt	nt	nt	nt
